Bioassay records as filed in PubChem.
An excerpt weighted towards active compounds, which were near 14% of everything screened.
FBPA Giardia inh – inhibitors of Giardia lamblia fructose-1,6-bisphosphate aldolase. A8B2U2. purified Giardia FBPA. Potency, µM (titrated, usually from 59.6 µM), for inactives: top-dose activity, negative = inhibition, actives largely listed as inhibitors. 290,000 compounds, 0.71% hits. AID 2451; note: potency is the fitted concentration of half-maximal effect; nearly all actives have a fitted effect of over 55% in size
Target sequence (A8B2U2 whole entry, looked up): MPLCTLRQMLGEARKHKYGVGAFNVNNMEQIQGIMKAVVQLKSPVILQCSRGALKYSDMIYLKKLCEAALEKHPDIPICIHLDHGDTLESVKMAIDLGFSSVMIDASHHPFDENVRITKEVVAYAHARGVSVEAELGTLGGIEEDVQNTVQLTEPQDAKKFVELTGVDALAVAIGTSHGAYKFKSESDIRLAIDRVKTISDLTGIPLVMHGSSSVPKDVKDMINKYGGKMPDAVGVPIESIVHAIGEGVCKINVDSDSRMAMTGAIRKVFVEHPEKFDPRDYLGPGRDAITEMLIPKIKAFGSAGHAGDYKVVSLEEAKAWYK
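Giardia FBPA (40 nM reagent) was preincubated 10 min at RT with compound (up to 57.5 uM final), then substrate plus GAPDH/TPI/NAD/arsenate coupling system with diaphorase/resazurin was added; resorufin fluorescence (525/598 nm) was read after 20 min.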
Sm TGR block – S. mansoni TGR enzyme inhibition; purified TGR, DTNB reduction, TNB absorbance 405 nm; Potency, µM (series often up to 114 µM), for the others: top-dose activity change, negative = inhibition, most hits filed as inhibitors; 360,000 compounds, 3% hits; AID 485364; note: potency is the fitted concentration of half-maximal effect; nearly all actives have a fitted effect of over 60% in size
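First, TGR (20 nM dispensed) and NADPH were mixed with compound. Second, a 15 min room-temperature incubation followed. Third, further NADPH and then DTNB were added to start the reaction. Finally, TNB absorbance was monitored kinetically.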
HCMV antiviral – human cytomegalovirus inhibition; HFF cells, HCMV-luciferase reporter, 72 h; active compounds read low; activity change, negative = inhibition, % at 57.5 µM; 410,000 compounds, 4.5% hits; AID 1259415; in the data active = activity change below about -60%; inconclusive = no clear call, values can overlap the other calls; inactive = above about -39%
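Cell-based, HFFs, 1000 cells/well, 16 h 37C; cpds in DMSO + HCMV-luc, MOI 1 PFU/cell; 72 h 37C; OneGlo luminescence after 5 min RT; norm. to buffer vs Salinomycin 10uM.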
Pf growth 48h – P. falciparum growth inhibition at 48 hours (one generation) | P. falciparum luciferase growth in erythrocytes, 48 h | Potency, µM (series often up to 28.7 µM), without a hit: at the top dose activity change, negative = inhibition, most hits filed as inhibitors | 310,000 compounds, 5.9% hits; note: potency is the fitted concentration of half-maximal effect
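In quantitative HTS format, infected erythrocytes bearing luciferase-reporter parasites were treated for a single generation at 37 C. Luminescence after adding detection reagent served as the growth measure.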
Pf growth 96h – P. falciparum growth inhibition at 96 hours | P. falciparum luciferase reporter growth, 96 h | Potency, µM (highest dose often 28.7 µM), for inactives: at the highest dose activity change, negative = inhibition, actives largely listed as inhibitors | 320,000 compounds, 6.9% hits | AID 504834; note: potency is the fitted concentration of half-maximal effect
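Luminescence readout: decreased luciferase signal marks inhibited growth of reporter-expressing P. falciparum in infected red cells (2% hematocrit, 0.05% parasitemia final), exposed to compound two generations (96 h, 37 C, 5% CO2).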
An asterisk follows results filed as active; [ ] = dose if it differs, or a comment. Unless noted, calls come from the whole dose curve; as a rule, active = well fitted curve in the direction sought with a large enough effect; inconclusive = small, poorly fitted or top-dose-only effect, or another doubt; inactive = no such curve, though single readings can be large; an effect the other way counts as inactive or inconclusive. % is set by controls: 0 for no effect and ±100 for the full control effect.

How did COc1cccc(CNC(=O)C2CCCN(S(=O)(=O)c3cn(C)cn3)C2)c1 (centres undefined) do in these assays?
Sm TGR block: 2%; HCMV antiviral: -26

How did O=C1C(Nc2ccccc2)=C(N2CCCCC2)C(=O)c2ccccc21 do in these assays?
FBPA Giardia inh: inconclusive; Sm TGR block: 8.9µM*; HCMV antiviral: -69*; Pf growth 48h: 0.47µM*; Pf growth 96h: 34%

How did Cc1ccc(Cl)cc1N1CCN(C(=O)Cn2ncn3cccc3c2=O)CC1 do in these assays?
FBPA Giardia inh: -3%; Sm TGR block: -20%; HCMV antiviral: -76*; Pf growth 48h: -7%; Pf growth 96h: 38%

Results for O=C(O)c1ccccc1OCC1CCCO1 (centres undefined) ?
FBPA Giardia inh: -2%; Sm TGR block: -16%; HCMV antiviral: 9; Pf growth 48h: 15%; Pf growth 96h: 34%

Results for CCCNC(=O)c1ccccc1NC(=O)C1=CSCCO1 ?
Sm TGR block: 8%; HCMV antiviral: -33; Pf growth 48h: 5%; Pf growth 96h: 15µM*

How did Cc1c(-c2ccccc2)nc2ccccc2c1C(=O)Nc1ccncc1 do in these assays?
FBPA Giardia inh: 6%; Sm TGR block: -9%; HCMV antiviral: -39; Pf growth 48h: 1.7µM*; Pf growth 96h: 0.33µM*

How did Cc1c(O)ccc2c(CN(C)Cc3ccccc3)cc(=O)oc12 do in these assays?
FBPA Giardia inh: 9%; Sm TGR block: 1%; HCMV antiviral: -67*; Pf growth 48h: inconclusive; Pf growth 96h: -17%

Results for COC(=O)c1cc(NC(=O)CN(C)C2CCS(=O)(=O)C2)cc(C(=O)OC)c1 (centres undefined) ?
HCMV antiviral: 34

Results for Cc1ccc(C(=O)Oc2ccc(Cl)c3cccnc23)cc1[N+](=O)[O-] ?
Sm TGR block: 11%; HCMV antiviral: -5; Pf growth 48h: 13µM*; Pf growth 96h: inconclusive

What do the screens show for `CNC(=O)C(N)CSC(C)C1=C(C)c2cc3[n-]c(cc4nc(cc5[n-]c(cc1n2)c(C)c5CCC(=O)O)C(CCC(=O)O)=C4C)c(C)c3C(C)SCC(N)C(=O)NC.[Fe+2]` (centres undefined)?
Pf growth 48h: -41%; Pf growth 96h: inconclusive

How did COc1ccc(Cl)c2sc(N3CCN(C(C)=O)CC3)nc12 do in these assays?
FBPA Giardia inh: 11%; Sm TGR block: 6%; HCMV antiviral: 2; Pf growth 48h: 5%; Pf growth 96h: 22%

What do the screens show for `CC(=O)c1ccc(-c2ccc([C@H]3[C@@H]4C=CCC[C@@]4(C)C(=O)N3Cc3ccccc3)c(F)c2)cc1`?
FBPA Giardia inh: -1%; Sm TGR block: 4%; HCMV antiviral: 35; Pf growth 48h: 12µM*; Pf growth 96h: inconclusive

How did Cc1c(C(C)(C)C)c(C=S)n2ccccc12 do in these assays?
FBPA Giardia inh: -15%; Sm TGR block: 2.2µM*; HCMV antiviral: -34; Pf growth 96h: 10µM*

How did CCCCNC(=S)N(C)/N=C/c1ccc(OCc2ccc(C(=O)OC)cc2)c(OC)c1 do in these assays?
FBPA Giardia inh: -3%; Sm TGR block: 1%; HCMV antiviral: -1; Pf growth 48h: inconclusive; Pf growth 96h: -10%

Results for Cc1ccc(NC(=O)c2ccc(Cl)c(S(=O)(=O)NCC3CCCO3)c2)c(O)c1 (centres undefined) ?
Sm TGR block: -12%; HCMV antiviral: -9; Pf growth 48h: inconclusive; Pf growth 96h: 6.6µM*

Results for C=CCN(Cc1ccc(Cl)s1)C(=O)c1cc(S(=O)(=O)N2CCOCC2)ccc1F ?
Sm TGR block: -5%; HCMV antiviral: 0; Pf growth 48h: 13µM*; Pf growth 96h: inconclusive

How did COc1ccc2[nH]cc(CCNc3ncncc3-c3cccc(NS(C)(=O)=O)c3)c2c1 do in these assays?
FBPA Giardia inh: 0%

What do the screens show for `Cc1ccccc1N(CC(=O)NCCSCc1ccco1)S(C)(=O)=O`?
FBPA Giardia inh: -1%; Sm TGR block: 22µM*; HCMV antiviral: -15; Pf growth 48h: -10%; Pf growth 96h: inconclusive
